Compound in this experiment: CC1Cc2ccccc2N1C(=O)C1CCCN(C1)C(=O)CCl (mixture of isomers) [TRIM25 ligand 11 (diastereomer mixture)]
The experiment in a line: probe-labelled cysteine peptide fold change vs DMSO (competition) (log2 fold change); higher = less target engagement (more negative = stronger competition). The settings on record: THP-1, incubation time: 4 h.

The full data set covers some 21,000 targets. This sample favours those with the largest changes.
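Also: competitive chemoproteomic profiling in live THP-1 cells with an iodoacetamide desthiobiotin (IA-DTB) probe, comparing probe-labelled peptide intensities in compound-treated cells against DMSO-treated controls.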

Sequence of UniProt Q9BX70 (Q9BX70 whole entry, looked up): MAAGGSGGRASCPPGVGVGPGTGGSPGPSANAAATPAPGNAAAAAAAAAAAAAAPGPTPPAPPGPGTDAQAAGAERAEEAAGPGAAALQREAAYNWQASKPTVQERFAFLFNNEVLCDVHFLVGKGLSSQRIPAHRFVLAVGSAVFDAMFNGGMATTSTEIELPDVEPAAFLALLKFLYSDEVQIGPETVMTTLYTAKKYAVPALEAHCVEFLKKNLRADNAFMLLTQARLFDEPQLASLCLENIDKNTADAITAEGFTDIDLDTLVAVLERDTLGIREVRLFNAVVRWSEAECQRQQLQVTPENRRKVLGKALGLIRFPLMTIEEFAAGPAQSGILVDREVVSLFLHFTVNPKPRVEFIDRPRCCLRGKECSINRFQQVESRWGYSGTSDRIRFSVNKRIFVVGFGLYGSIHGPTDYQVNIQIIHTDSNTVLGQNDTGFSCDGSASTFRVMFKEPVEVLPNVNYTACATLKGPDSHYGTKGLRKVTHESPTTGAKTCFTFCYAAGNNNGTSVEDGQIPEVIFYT
Sequence of UniProt Q9Y6E2 (Q9Y6E2 whole entry, looked up): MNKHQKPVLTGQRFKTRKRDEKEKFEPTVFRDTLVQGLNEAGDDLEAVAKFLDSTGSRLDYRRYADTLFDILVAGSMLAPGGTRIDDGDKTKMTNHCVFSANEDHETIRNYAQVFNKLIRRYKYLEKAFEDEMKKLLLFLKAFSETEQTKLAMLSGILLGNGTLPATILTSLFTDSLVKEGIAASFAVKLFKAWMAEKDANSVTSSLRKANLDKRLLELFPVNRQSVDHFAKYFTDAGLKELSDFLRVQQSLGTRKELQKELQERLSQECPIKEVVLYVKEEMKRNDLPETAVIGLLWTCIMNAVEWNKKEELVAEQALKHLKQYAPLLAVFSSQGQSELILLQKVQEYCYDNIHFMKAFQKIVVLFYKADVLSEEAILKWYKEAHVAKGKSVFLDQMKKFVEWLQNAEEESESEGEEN
Sequence of UniProt Q9Y232 (Q9Y232 whole entry, looked up): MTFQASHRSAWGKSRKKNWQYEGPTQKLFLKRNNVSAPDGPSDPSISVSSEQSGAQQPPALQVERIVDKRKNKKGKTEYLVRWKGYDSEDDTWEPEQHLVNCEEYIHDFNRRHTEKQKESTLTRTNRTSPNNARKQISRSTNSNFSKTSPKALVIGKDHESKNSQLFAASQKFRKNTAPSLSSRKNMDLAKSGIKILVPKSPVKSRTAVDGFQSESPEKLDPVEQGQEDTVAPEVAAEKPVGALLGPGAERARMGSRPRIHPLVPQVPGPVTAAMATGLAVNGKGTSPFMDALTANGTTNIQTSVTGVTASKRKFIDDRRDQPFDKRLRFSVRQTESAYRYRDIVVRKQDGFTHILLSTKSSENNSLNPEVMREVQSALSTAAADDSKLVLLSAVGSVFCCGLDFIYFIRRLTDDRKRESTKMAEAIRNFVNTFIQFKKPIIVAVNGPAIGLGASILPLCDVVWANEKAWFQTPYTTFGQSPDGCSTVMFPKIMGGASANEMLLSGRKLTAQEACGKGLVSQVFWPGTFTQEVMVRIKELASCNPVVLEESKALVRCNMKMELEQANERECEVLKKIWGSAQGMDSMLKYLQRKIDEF
Sequence of UniProt Q14790 (Q14790 whole entry, looked up): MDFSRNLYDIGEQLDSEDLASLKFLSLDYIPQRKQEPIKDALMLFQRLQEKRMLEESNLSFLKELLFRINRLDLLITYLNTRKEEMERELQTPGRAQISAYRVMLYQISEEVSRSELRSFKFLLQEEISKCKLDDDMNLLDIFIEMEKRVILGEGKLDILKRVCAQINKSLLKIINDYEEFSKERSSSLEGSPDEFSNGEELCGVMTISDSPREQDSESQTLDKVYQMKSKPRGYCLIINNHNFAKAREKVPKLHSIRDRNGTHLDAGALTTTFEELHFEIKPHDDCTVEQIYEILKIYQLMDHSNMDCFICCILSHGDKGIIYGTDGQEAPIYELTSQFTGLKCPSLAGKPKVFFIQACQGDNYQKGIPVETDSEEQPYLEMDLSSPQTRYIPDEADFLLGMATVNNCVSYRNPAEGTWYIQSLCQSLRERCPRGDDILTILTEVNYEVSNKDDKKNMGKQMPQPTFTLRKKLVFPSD
Sequence of UniProt Q8IX12 (Q8IX12 whole entry, looked up): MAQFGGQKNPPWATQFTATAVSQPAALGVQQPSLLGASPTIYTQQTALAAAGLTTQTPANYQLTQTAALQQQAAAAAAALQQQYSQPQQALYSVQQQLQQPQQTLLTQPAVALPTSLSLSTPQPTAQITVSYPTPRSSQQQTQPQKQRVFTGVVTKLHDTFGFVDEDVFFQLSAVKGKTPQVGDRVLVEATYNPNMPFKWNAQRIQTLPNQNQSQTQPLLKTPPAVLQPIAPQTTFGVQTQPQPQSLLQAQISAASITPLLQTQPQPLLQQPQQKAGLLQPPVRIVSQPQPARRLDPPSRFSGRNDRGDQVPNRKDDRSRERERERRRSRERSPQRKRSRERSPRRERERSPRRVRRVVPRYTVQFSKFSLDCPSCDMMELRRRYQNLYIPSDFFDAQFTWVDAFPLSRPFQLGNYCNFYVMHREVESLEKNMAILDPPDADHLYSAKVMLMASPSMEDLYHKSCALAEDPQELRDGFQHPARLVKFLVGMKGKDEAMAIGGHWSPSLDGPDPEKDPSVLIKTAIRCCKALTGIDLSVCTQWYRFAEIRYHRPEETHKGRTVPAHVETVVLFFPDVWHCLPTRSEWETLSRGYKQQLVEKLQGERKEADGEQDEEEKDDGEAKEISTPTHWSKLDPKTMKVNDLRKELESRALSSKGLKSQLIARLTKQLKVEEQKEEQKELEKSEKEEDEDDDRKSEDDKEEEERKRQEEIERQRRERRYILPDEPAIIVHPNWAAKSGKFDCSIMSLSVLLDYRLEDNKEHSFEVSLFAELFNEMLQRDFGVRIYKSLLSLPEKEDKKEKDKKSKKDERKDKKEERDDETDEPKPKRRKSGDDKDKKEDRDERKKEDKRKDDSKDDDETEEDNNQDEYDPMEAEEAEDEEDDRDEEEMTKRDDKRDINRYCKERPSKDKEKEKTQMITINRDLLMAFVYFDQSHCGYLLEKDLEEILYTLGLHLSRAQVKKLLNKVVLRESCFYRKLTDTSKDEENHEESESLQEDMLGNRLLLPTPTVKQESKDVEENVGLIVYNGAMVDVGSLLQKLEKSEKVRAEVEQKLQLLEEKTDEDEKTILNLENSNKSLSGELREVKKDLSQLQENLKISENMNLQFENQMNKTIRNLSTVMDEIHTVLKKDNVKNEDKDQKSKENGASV
Sequence of UniProt Q99439 (Q99439 whole entry, looked up): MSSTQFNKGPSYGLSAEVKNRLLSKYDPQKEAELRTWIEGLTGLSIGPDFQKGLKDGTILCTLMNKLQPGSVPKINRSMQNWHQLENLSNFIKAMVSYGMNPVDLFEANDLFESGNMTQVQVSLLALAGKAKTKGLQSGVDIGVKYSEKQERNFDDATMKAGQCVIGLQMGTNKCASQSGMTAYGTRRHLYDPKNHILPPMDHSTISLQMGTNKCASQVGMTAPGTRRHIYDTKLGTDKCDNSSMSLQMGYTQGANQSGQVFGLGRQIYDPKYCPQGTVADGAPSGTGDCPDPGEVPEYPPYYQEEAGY
Sequence of UniProt Q9Y259 (Q9Y259 whole entry, looked up): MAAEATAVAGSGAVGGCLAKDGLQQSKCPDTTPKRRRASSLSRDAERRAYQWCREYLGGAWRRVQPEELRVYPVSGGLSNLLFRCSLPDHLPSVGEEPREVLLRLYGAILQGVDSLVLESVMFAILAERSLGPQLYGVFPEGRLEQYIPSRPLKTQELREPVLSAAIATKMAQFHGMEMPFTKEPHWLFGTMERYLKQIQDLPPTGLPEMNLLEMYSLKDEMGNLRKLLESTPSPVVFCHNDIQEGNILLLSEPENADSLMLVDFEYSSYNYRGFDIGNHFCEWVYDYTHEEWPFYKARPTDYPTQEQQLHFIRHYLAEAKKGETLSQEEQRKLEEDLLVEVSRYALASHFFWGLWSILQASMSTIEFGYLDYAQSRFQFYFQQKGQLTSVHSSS
Sequence of UniProt P48643 (P48643 whole entry, looked up): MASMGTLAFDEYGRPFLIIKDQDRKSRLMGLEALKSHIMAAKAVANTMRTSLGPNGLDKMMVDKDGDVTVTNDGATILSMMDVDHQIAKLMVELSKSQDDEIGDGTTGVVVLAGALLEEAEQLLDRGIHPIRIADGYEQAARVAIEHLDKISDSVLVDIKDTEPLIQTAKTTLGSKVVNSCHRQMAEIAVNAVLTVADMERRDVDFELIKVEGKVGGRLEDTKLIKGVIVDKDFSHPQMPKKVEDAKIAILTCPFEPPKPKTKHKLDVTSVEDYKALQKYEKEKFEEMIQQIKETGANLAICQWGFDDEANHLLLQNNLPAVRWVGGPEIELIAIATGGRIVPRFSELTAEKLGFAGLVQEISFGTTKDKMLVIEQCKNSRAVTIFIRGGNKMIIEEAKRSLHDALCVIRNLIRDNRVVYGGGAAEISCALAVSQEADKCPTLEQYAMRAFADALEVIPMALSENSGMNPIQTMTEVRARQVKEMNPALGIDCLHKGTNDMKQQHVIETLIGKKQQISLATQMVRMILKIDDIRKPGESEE
Sequence of UniProt O75909 (O75909 whole entry, looked up): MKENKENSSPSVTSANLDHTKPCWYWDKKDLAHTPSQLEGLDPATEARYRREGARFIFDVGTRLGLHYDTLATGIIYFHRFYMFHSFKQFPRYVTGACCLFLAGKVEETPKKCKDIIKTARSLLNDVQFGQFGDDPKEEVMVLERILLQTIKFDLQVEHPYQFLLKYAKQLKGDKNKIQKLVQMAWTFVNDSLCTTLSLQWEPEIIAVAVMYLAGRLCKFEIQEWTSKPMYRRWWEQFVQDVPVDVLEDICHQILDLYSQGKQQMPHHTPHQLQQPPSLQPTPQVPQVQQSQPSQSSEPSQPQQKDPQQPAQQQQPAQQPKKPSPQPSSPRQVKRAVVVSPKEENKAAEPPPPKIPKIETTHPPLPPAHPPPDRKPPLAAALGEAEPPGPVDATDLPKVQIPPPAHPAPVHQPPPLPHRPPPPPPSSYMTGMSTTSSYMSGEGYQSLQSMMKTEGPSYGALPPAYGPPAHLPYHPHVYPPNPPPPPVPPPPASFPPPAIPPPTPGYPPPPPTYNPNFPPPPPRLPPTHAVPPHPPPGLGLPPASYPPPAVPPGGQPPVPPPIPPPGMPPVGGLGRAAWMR

For “BTBD2_Q9BX70_241_LFDEPQLASLCLENIDK (UniProt Q9BX70)”, the “probe-labelled cysteine peptide fold change” value runs as follows: (10 µM) 0.22; (50 µM) 0.0147.

Regarding “BZW2_Q9Y6E2_97_MTNHCVFSANEDHETIR (UniProt Q9Y6E2)”, the “probe-labelled cysteine peptide fold change” value (10 µM) is 0.0541 and the “probe-labelled cysteine peptide fold change” value (50 µM) was -0.0628.

On to “CCNK_O75909_99_YVTGACCLFLAGK (UniProt O75909)”, for which the “probe-labelled cysteine peptide fold change” value was 0.1 (10 µM) and 0.32 (50 µM).

On to “COPS7B_Q9H9Q2_157_NQLLEVDFCIGR (UniProt Q9H9Q2)”, for which the “probe-labelled cysteine peptide fold change” value reads like this: (10 µM) -0.0213; (50 µM) -0.0864.

For “CCT5_P48643_181_VVNSCHR (UniProt P48643)”, the “probe-labelled cysteine peptide fold change” value reads like this: (10 µM) 0.109; (50 µM) 0.0213.

With “CNN2_Q99439_61_DGTILCTLMNK (UniProt Q99439)”, the “probe-labelled cysteine peptide fold change” value is, setting by setting: (10 µM) 0.00655; (50 µM) 0.0892.

Turning to “COG3_Q96JB2_363_ELLLGPSIACTVAELTSQNNRDHCALVR (UniProt Q96JB2)”, the “probe-labelled cysteine peptide fold change” value (10 µM) was -0.436 and the “probe-labelled cysteine peptide fold change” value (50 µM) is 0.793.

For “CHKB_Q9Y259_85_CSLPDHLPSVGEEPREVLLR (UniProt Q9Y259)”, the “probe-labelled cysteine peptide fold change” value was -0.301 (10 µM) and -0.0104 (50 µM).

On to “CLCN3_P51790_733_VCFAQHTPSLPAESPRPLK (UniProt P51790)”, for which the “probe-labelled cysteine peptide fold change” value (10 µM) was 0.0602 and the “probe-labelled cysteine peptide fold change” value (50 µM) was 0.0245.

“CDYL_Q9Y232_571_MELEQANERECEVLK (UniProt Q9Y232)”: the “probe-labelled cysteine peptide fold change” value is, setting by setting: (10 µM) -0.0968; (50 µM) -0.0996.

“CFL1_P23528_139_KLTGIKHELQANCYEEVK (UniProt P23528)”: the “probe-labelled cysteine peptide fold change” value was -0.632 (10 µM) and -0.503 (50 µM).

Turning to “CNOT4_O95628_175_AIQCVNNVVVDGR (UniProt O95628)”, the “probe-labelled cysteine peptide fold change” value (10 µM) was determined as 0.0992 and the “probe-labelled cysteine peptide fold change” value (50 µM) is 0.172.

On to “CAMK2G_Q13555_7_ATTATCTR (UniProt Q13555)”, for which the “probe-labelled cysteine peptide fold change” value is, setting by setting: (10 µM) 0.042; (50 µM) -0.225.

As to “COPA_P53621_1148_KILSACEK (UniProt P53621)”, the “probe-labelled cysteine peptide fold change” value is, setting by setting: (10 µM) -0.616; (50 µM) -0.459.

Turning to “CNOT8_Q9UFF9_148_HEEEGIDTLHFAELLMTSGVVLCDNVK (UniProt Q9UFF9)”, the “probe-labelled cysteine peptide fold change” value came out at 0.648 (10 µM) and 0.338 (50 µM).

For the target “CCAR1_Q8IX12_937_DLLMAFVYFDQSHCGYLLEK (UniProt Q8IX12)”, the “probe-labelled cysteine peptide fold change” value runs as follows: (10 µM) 0.653; (50 µM) 0.739.

For “CASP8_Q14790_345_CPSLAGKPK (UniProt Q14790)”, the “probe-labelled cysteine peptide fold change” value was -0.0611 (10 µM) and -0.0798 (50 µM).

For the origin of these results see the supplement of paper PMC12067093, “Discovery and optimisation of a covalent ligand for TRIM25 and its application to targeted protein ubiquitination” (Chemical Science, 2025).
